Screens from PubChem.
Hits are enriched below; roughly 12% of the tested compounds scored in any of these assays.
G9a inh: inhibitors of human histone lysine methyltransferase G9a | 350,000 compounds, 8.8% hits | G9a H3K9 monomethylation, AlphaScreen, 2 h | Potency, µM (titrated, usually from 102 µM), inactives show at the highest dose activity, negative = inhibition, most hits filed as inhibitors; note: % is set by controls: 0 for no effect and ±100 for the full control effect; nearly all actives have a fitted effect of over 75% in size
Target sequence (Q96KQ7 913-1193 limits assumed): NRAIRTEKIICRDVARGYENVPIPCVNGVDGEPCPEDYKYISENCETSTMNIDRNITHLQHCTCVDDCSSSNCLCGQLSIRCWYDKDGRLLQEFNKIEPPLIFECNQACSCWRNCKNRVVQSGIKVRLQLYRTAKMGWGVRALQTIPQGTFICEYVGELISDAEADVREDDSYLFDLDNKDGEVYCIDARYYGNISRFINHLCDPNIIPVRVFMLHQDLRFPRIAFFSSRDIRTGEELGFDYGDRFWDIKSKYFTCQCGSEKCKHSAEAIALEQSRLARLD
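AlphaScreen read-out: biotin-H3K9 peptide (500 nM) methylation by 20 nM enzyme with 20 uM SAM, 2 h at room temperature after 15 min compound preincubation; anti-monomethyl H3K9 antibody plus donor/acceptor beads, 10 min dark.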
BAZ2B block: BAZ2B (human) inhibition. Q9UIF8. AlphaScreen BAZ2B-H3K14Ac peptide displacement. Potency, µM (doses to about 114 µM), for inactives: at the highest dose activity change, negative = inhibition, hits mostly inhibitors. 360,000 compounds, 4.4% hits. AID 504333; note: % is set by controls: 0 for no effect and ±100 for the full control effect; nearly all actives have a fitted effect of over 60% in size
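AlphaScreen displacement: compounds (up to 110uM) incubated 30 min at room temperature with a preformed 50 nM BAZ2B/50 nM biotinylated H3K14Ac peptide complex in PBS pH 7.4 with Tween-20. Donor and acceptor beads at 10 ug/mL final added, 20 min light-protected before reading.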
HP1b chromo inh: blocks HP1-beta chromodomain binding to methylated histone tails; 390,000 compounds, 0.56% hits; AlphaScreen HP1-beta / biotin-H3K9me3 peptide binding; Potency, µM (top dose mostly 114 µM), for inactives: top-dose activity change, negative = inhibition, most hits filed as inhibitors; note: nearly all actives have a fitted effect of over 70% in size
Target sequence (P83916 whole entry, looked up): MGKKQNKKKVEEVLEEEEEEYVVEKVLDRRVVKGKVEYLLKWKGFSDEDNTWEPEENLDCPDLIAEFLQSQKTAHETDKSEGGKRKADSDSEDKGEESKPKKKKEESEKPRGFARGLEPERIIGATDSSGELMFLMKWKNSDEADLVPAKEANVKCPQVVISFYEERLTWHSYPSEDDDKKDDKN
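AlphaScreen: HP1-beta (50 nM) preformed 30 min with biotin-H3(1-18)K9me3 peptide (50 nM) in PBS pH 7.4, 0.01% Tween-20. Compound added for 30 min at RT, then streptavidin donor/nickel chelate acceptor beads (10 ug/mL) for 30 min.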
JMJD2A Tudor: blocks the human JMJD2A Tudor domain | O75164 | AlphaScreen JMJD2A-Tudor / H3K4me3 peptide binding | Potency, µM (highest dose often 114 µM), inactives show top-dose activity change, negative = inhibition, hits mostly inhibitors | 390,000 compounds, 4.4% hits; note: % is set by controls: 0 for no effect and ±100 for the full control effect; nearly all actives have a fitted effect of over 50% in size
Sfp inh: inhibitors of Bacillus subtilis Sfp phosphopantetheinyl transferase; Q9F4F7; Biochemical Sfp PPTase activity, qHTS; Potency, µM, for inactives: largest response in the series, negative = inhibition, usual class: inhibitors; 310,000 compounds, 3.5% hits; AID 1490;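 note: the enzyme is Sfp with the accession as filed and its product quenches rhodamine fluorescence; 0% = enzyme reaction without inhibitor and -100% = no enzyme wells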
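Fluorescence-quenching assay: 15 nM Sfp-PPTase preincubated 15 min at room temperature with compound, then 5 uM rhodamine-CoA and 12.5 uM BHQ-2-labelled YbbR peptide added. Fluorescence (ex 525/em 598 nm) read at start and after 30 min; difference gives rate.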
Starred values were filed as active, the others as inactive; u = inconclusive; x = not tested or not shown; [ ] = remark or other dose. Calls come from the whole dose curve; as a rule, active = well fitted curve in the direction sought with a large enough effect; inconclusive = small, poorly fitted or top-dose-only effect, or another doubt; inactive = no such curve, though single readings can be large; an effect the other way counts as inactive or inconclusive. Potency is the fitted concentration of half-maximal effect.

SMILES	G9a inh	BAZ2B block	HP1b chromo inh	JMJD2A Tudor	Sfp inh
COc1cc(-c2nnc(CSc3nc4ccccc4s3)o2)cc(OC)c1OC	14.3%[59 µM]	-26.8%	x	x	-14.0%
CCOc1ccc(CNC(=O)c2ccc3c(c2)nc2n3CCOC2)cc1OC	-11.5%[59 µM]	1.8%	12.6%[57 µM]	-9.1%	x
CCCC(=O)Nc1nc(-c2ccc3c(c2)CCN3S(C)(=O)=O)cs1	11.1%[59 µM]	-10.9%	11.7%	-8.9%	-13.7%
COc1ccc(CCNC(=O)C(=O)NCC(c2ccco2)S(=O)(=O)c2ccccc2)cc1 (stereo not given)	1.5%[59 µM]	-2.4%	2.5%	-14.9%	x
CC(=O)OC1OCCOC1NC(=S)Nc1cccc(C(F)(F)F)c1 (stereo not given)	2.7%	2.7%	48.7%	3.5%	-22.8%
O=C(C=Cc1ccc2c(c1)OCO2)c1ccccc1	x	x	53.9%	13.1%	x
O=C(N/N=C(\c1ccccc1)c1cccnc1)c1cccc(F)c1	8.3%	56.2µM*	17.9%	44.7µM*	10.2%
CCOc1ccc(CCNC(=O)c2nn(C)c3c2CS(=O)(=O)c2ccccc2-3)cc1	-1.1%	u	4.0%	-17.9%	5.1%
C#CCOCCOCCOCCNc1nc(N2CCN(C(=O)[C@H](Cc3ccc(O)cc3)n3cc([C@@H](N)C(C)CC)nn3)CC2)nc(N2CCN(C(=O)[C@H](CCCCN)n3cc([C@@H](N)CO)nn3)CC2)n1 (stereo not given in full)	-5.1%[12.7 µM]	50.1µM*	40.4%	39.8µM*	8.7%
COc1cc(CNCC(O)c2ccccc2)ccc1OCc1ccc(Cl)nc1 (stereo not given)	-0.2%[59 µM]	4.9%	33.2%	-9.6%	2.1%
O=S(=O)(NCc1cccnc1)c1cccc2nsnc12	31.6µM*	4.6%	11.0%	-8.9%	9.1%
N/C(=N\OC(=O)CCC1CCCC1)c1cccc([N+](=O)[O-])c1	-8.4%	7.3%	2.4%	-20.5%	9.6%
CC(O)CNCc1cccc2ccccc12 (stereo not given)	-10.6%[59 µM]	5.4%	28.3%	-6.0%	24.8%
Cc1ccccc1-n1nc2c(c1NC(=O)c1cc3ccccc3o1)CS(=O)(=O)C2	44.7µM*	-2.7%	14.7%	-21.9%	x
Cc1c(C(=O)O)cccc1-c1ccc(/C=N/Nc2ccc(Br)cc2)o1	10µM*	50.1µM*	-12.8%	u	u
O=C1c2ccccc2C(O)(Cc2ccccc2)N1Cc1ccco1 (stereo not given)	u	2.6%	11.8%	-28.5%	7.1%
Cc1ccc(OCCN2CCNCC2)c([N+](=O)[O-])c1	8.91µM*	56.2µM*	-7.2%	39.8µM*	-29.4%
COCCOC(=O)C1=C(C)NC2(O)c3ccccc3C(=O)C12O (stereo not given)	-33.3%[59 µM]	-11.9%	59.6%	5.5%	89.1µM*
COc1ccccc1N1CCN(C(=O)c2cccc(N3C(=O)C4C5C=CC(C5)C4C3=O)c2)CC1 (stereo not given)	21.7%	-12.5%	26.2%	-13.5%	21.7%
CCCCCCCc1nc2sc3c(c2c(=O)n1N)CC(C)(C)OC3	-8.8%	0.3%	22.8%	5.2%	6.6%
S=c1[nH]nc(-c2ccccn2)n1/N=C/c1ccc(Cl)cc1	2.24µM*	17.8µM*	0.1%	5.62µM*	11.0%
CC1CN(C(=S)NC(=O)c2ccccc2)CC(C)O1 (stereo not given)	70.8µM*	-38.1%	24.4%	-25.0%	-24.6%
CCN1CCOC(=O)C1CC(=O)Nc1cccc(OC)c1 (stereo not given)	u	-30.4%	3.8%	-7.5%	x
COc1ccc(CNc2nc(NCc3ccc(OC)cc3)n(C(=O)c3ccccc3[N+](=O)[O-])n2)cc1	6.31µM*	-1.0%	12.1%	u	6.7%
COCCNC(=O)COC(=O)c1nsc(Cl)c1Cl	16.6%[0.501 µM]	-2.5%[57.1 µM]	-1.1%	u	-1.1%
SMILES	G9a inh	BAZ2B block	HP1b chromo inh	JMJD2A Tudor	Sfp inh
Cc1ccc(-n2ncc(C(=O)NCCN3CCC(Cc4ccccc4)CC3)c2C2CCN(C(=O)OC(C)(C)C)CC2)cc1	u	-34.3%[57.1 µM]	1.6%	u	x
Oc1ccc([C@@H]2CNCCc3c2cc(O)c(O)c3Cl)cc1	x	x	x	x	56.2µM*
CCc1cccc(OCCN2CCCC2)c1	u	56.2µM*	u	31.6µM*	-26.6%
COc1ccc(CCNC(=O)C23CN(Cc4ccccc4)CC2C(c2ccc([N+](=O)[O-])cc2)=NO3)cc1 (stereo not given)	u	11.5%	-3.8%	-30.5%	50.1µM*
O=C(Cc1cccs1)Nc1ccc(S(=O)(=O)Nc2ncccn2)cc1	u	56.2µM*	-6.7%	79.4µM*	-3.0%
CCN(CC)CCN(C(=O)c1ccc(C(=O)c2ccccc2)cc1)c1nc2cc3c(cc2s1)OCO3	39.8µM*	u	3.4%	u	-9.6%
Cc1ccc(CC(=O)NNC(=O)c2ccncc2)cc1C	4.47µM*	-9.2%	u	-35.9%	x
COc1ccc(N2C(=O)CC(N3CCN(c4ccccc4OC)CC3)C2=O)cc1 (stereo not given)	u	3.0%	43.9%	9.0%	10.2%
O=C(NC(=S)NCC1CCCO1)c1ccccc1Br (stereo not given)	13.2%[59 µM]	0.9%	15.2%	-4.0%	2.7%
COc1ccc(NC(=O)C2CCN(C(=O)NC3CCCCC3)CC2)c(OC)c1	-7.1%[59 µM]	x	-20.5%	79.4µM*	17.4%
CCCCCc1nc2sc3c(c2c(=O)n1NC(=O)c1ccc([N+](=O)[O-])cc1)CC(C)(C)OC3	70.8µM*	-10.2%	-19.2%	u	7.7%
Cc1ccc(S(=O)(=O)C(CNC(=O)COc2ccccc2)c2cccs2)cc1 (stereo not given)	11.2µM*	u	20µM*	25.1µM*	x
Cc1c(N=Nc2c(-c3ccc([N+](=O)[O-])cc3)[nH]n(C(N)=S)c2=O)cccc1[N+](=O)[O-]	50.1µM*	u	u	u	-5.6%
C#CCOCCOCCOCCNc1nc(N2CCN(C(=O)[C@H]([C@@H](C)CC)n3cc(CCCN=C(N)N)nn3)CC2)nc(N2CCN(C(=O)[C@H]([C@@H](C)CC)n3cc(CCCN=C(N)N)nn3)CC2)n1	20µM*	u	x	x	-7.9%
O=C(OCC(=O)N1c2ccccc2Sc2ccccc21)C1CC(=O)N(Cc2ccco2)C1 (stereo not given)	50.1µM*	u	-12.5%	u	-24.2%
O=c1c2ccccc2oc2ccc(Oc3ccccc3)cc12	436.5%	195.7%	369.5%	206.2%	-11.6%
Nc1ccccc1Nc1nc2ccccc2[nH]1	89.1µM*	u	-7.5%	-25.5%	3.2%
CCOC(=O)c1c[nH]c(=S)n(-c2ccccc2)c1=O	23.9%[2.33 µM]	6.5%	65.1%	-17.9%	x
COc1ccc(N2CCN(C(CNC(C)=O)c3ccco3)CC2)cc1 (stereo not given)	u	-35.6%	42.1%	-8.1%[11.4 µM]	13.9%
Cc1cccc(C)c1NC(=O)C1CC2CCC1C2 (stereo not given)	x	x	-12.4%	-13.5%	x
COc1ccc(N2CCN(C(=O)c3ccc(NS(=O)(=O)c4ccc(F)c(F)c4)cc3)CC2)cc1	56.2µM*	50.1µM*	3.1%	89.1µM*	3.1%
Cc1ccc2sc(N(CCCN(C)C)C(=O)CN3C(=O)c4ccccc4C3=O)nc2c1C	50.1µM*	x	-12.8%	-35.9%	-8.0%
O=C(O)c1ccc(NC(CSCc2ccccc2F)C(=O)O)c([N+](=O)[O-])c1 (stereo not given)	u	-13.6%	1.1%	31.6µM*	-3.2%
CCOc1ccc(C(=O)CCC(=O)NNC(=O)c2ccccc2O)cc1	6.5%[0.501 µM]	9.2%	21.4%	-8.5%	x
CNC(=O)[C@H]1O[C@@H](n2cnc3c(NCc4cccc(I)c4)nc(Cl)nc32)[C@H](O)[C@@H]1O	-5.3%[59 µM]	-0.8%	22.5%	-25.9%	-13.6%
C=CCn1c(O)c(N=NC(=S)Nc2cccc(OC)c2)c2ccccc21	28.2µM*	7.94µM*	u	u	12.2%
COc1cccc(/C=N/NC(=S)Nc2cccc(S(=O)(=O)N(C)C)c2)c1	8.91µM*	u	u	u	10µM*
